Bioassay records: PubChem BioAssay, National Center for Advancing Translational Sciences (NCATS)
Giardia kill – Giardia lamblia killing; hit rate 0.15% among 340,000; activity change, % at 7.66 µM, hits read low; Giardia lamblia trophozoite viability; in the data active = activity change below about -80%; inconclusive = between about -30% and that limit;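 note: parasites exposed to compound for two days anaerobically before the ATP read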
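Anaerobic 48 hrs incubation at 37 deg C of 100 trophozoites/well with test compounds; ATPLite 1-Step luminescence, 15-30 min RT, reports cellular ATP as viability.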
TDP1 block – TDP1 (human) enzyme inhibition | hit rate 0.28% among 350,000 | Potency, µM (series often up to 130 µM), without a hit: top-dose activity change, negative = inhibition, usual class: inhibitors | Q9NUW8 | recombinant TDP1, AlphaScreen DNA substrate cleavage; note: potency is the fitted concentration of half-maximal effect; nearly all actives have a fitted effect of over 40% in size
Target sequence (Q9NUW8 whole entry, looked up): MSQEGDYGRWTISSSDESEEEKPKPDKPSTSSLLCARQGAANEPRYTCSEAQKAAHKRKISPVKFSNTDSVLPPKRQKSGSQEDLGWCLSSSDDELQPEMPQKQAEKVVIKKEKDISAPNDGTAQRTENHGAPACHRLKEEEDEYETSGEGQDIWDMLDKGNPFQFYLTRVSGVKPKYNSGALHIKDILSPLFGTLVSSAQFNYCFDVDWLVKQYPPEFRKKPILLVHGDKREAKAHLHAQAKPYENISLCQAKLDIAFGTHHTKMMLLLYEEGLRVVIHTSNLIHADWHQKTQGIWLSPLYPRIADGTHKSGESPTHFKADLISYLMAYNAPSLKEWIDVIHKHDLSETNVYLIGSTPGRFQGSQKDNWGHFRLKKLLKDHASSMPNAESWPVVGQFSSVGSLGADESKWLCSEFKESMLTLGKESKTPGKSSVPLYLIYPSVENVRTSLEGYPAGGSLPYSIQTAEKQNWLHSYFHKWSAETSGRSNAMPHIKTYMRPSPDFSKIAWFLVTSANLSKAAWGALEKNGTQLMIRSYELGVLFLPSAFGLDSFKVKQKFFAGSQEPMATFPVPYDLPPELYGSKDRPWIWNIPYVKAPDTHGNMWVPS
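Enzyme-compound mixtures sat 15 min at room temperature, followed by a 5 min reaction with 15 nM final substrate and 10 min with AlphaScreen beads. Recombinant human Tdp1 was used at 1 nM final.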
ELG1 repair inh – inhibitors of ELG1-dependent DNA repair in HEK293T cells; HEK293T ELG1-luciferase reporter, luminescence, 16 h; DNA damage induced by 5-fluorouridine; Potency, µM (titrated, usually from 46.1 µM), for the others: at the top dose activity change, negative = inhibition, most hits filed as inhibitors; hit rate 2.3% among 330,000; AID 504467; note: potency is the fitted concentration of half-maximal effect; nearly all actives have a fitted effect of over 55% in size
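DMSO vehicle served as the neutral condition. Each well held 2,000 cells given 5-fluorouridine plus compound; after 16 hr at 37 °C/5% CO2, ONE-Glo was added and luciferase measured 30 min later.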
IL-1B inflam inh – blocks inflammasome-driven IL-1 beta release | THP-1 LPS/ATP IL-1B secretion, AlphaLISA, 16 h; active compounds read low | activity change, % at 57.5 µM | hit rate 4.7% among 360,000; in the data active = activity change below about -50%; inconclusive = mostly about -30% to -49%
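Secreted IL-1B measured by AlphaLISA bead assay after 16 h compound exposure of THP-1 cells; compounds (final up to 57.5 uM) added 1 h before LPS (250 ng/mL) and ATP (1.25 mM) stimulation; lower signal means less secretion.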
TDP1 cell noCPT – qHTS for Inhibitors of human tyrosyl-DNA phosphodiesterase 1 (TDP1): qHTS in cells in absence of CPT | DT40 Tdp1-/- hTDP1 cells, no CPT, ATP luminescence, 48 h | Potency, µM (series often up to 46.2 µM), without a hit: at the highest dose activity change, negative = growth inhibition, actives largely listed as inhibitors | hit rate 15% among 420,000 | AID 686978, 2013; note: potency is the fitted concentration of half-maximal effect; nearly all actives have a fitted effect of over 55% in size
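Readout: luminescence from CellTiter-Glo after 30 min in the dark at RT. Cells: DT40 Tdp1-/- with stable hTDP1, 400/well. Exposure: compounds alone, ≥48 hr, 37 °C.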
TDP1 cell CPT – DT40-hTDP1 cell growth loss with CPT; chicken DT40 Tdp1-/-;hTDP1 cells + 20 nM CPT, ATP luminescence, 48 h; Potency, µM (highest dose often 46.2 µM), for inactives: top-dose activity change, negative = growth inhibition, hits mostly inhibitors; hit rate 12% among 420,000; AID 686979; note: potency is the fitted concentration of half-maximal effect; nearly all actives have a fitted effect of over 55% in size
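Chicken DT40 Tdp1-/- cells complemented with human TDP1, 400 cells/well, exposed to compounds plus 20 nM camptothecin for at least 48 h at 37 C; viability read as ATP content by CellTiter-Glo luminescence.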
An asterisk follows results filed as active; i = inactive; ? = inconclusive; . = not tested or not shown; ! = a repeat was not active; [ ] = remark or other dose. Only some compounds are listed: those with a hit (about 19% of all), similar ones and a draw of the others. Unless noted, calls come from the whole dose curve; as a rule, active = well fitted curve in the direction sought with a large enough effect; inconclusive = small, poorly fitted or top-dose-only effect, or another doubt; inactive = no such curve, though single readings can be large; an effect the other way counts as inactive or inconclusive. % is set by controls: 0 for no effect and ±100 for the full control effect.

SMILES | Giardia kill | TDP1 block | ELG1 repair inh | IL-1B inflam inh | TDP1 cell noCPT | TDP1 cell CPT
Cc1ccc(OCc2cc(C(=O)N3CCCC(C)C3)no2)cn1 (stereo not given) | . | . | . | 24 | 21µM* | 16µM*
Cc1cccc(Cn2c(=O)n(-c3cc(C)cc(C)c3)c(=O)c3oc4ccccc4c32)c1 | . | -5% | . | . | 12µM* | 8.2µM*
CC(C)c1cccc2c([Si](C)(C)C)c3c(nc12)-c1cccc(=O)n1C3 | . | -1% | . | . | . | .
O=C(Nc1nonc1-c1ccc(Cl)cc1)c1ccccc1F | . | 2% | . | . | ? | ?
CCC(=O)NC(c1ccc(OC)cc1)c1cc(Cl)c2cccnc2c1O (stereo not given) | 6 | 11% | -6% | 40 | 6.5µM* | 5.8µM*
COc1cccc(CSc2nc3ccccc3cc2C=O)c1 | 18 | 1% | ? | 49 | 1µM* | 1.2µM*
CC(C)(C)NS(=O)(=O)c1cccc(S(=O)(=O)c2cccc(S(=O)(=O)NC(C)(C)C)c2)c1 | 9 | 0% | ? | -19 | ? | 23µM*
Cc1ccc(NC(c2nnc(-c3ccccc3)o2)c2ccccc2F)c([N+](=O)[O-])c1 (stereo not given) | . | 11% | . | . | 23µM* | -23%
CC(C)CCNC(=O)C1CCN(C(=O)c2cc3sccc3n2Cc2ccc(Cl)cc2)CC1 | . | 4% | . | . | 9.2µM* | 18µM*
CCCCC(=O)Nc1cccc(NC(=S)NC(C)=O)c1 | -6 | 0% | -9% | 0 | -26% | -3%
Cc1nc(SCC(=O)N2CCNC2=O)c2ccccc2n1 | 4 | 0% | ? | -96* | ? | ?
O=C(CN(Cc1ccco1)C(=O)CNS(=O)(=O)c1ccc(F)cc1)NCc1ccccc1 | 20 | . | 10% | -14 | -12% | -2%
Cc1ccc(C(=O)Nc2cccc(NC(=O)c3ccc(C)c([N+](=O)[O-])c3)n2)cc1[N+](=O)[O-] | 7 | . | ? | 18 | 16µM* | ?
Cc1ccc(NC(=O)CN(C)Cc2c(O)ccc3ccccc23)cc1 | 9 | 11% | 2% | -101* | ? | -7%
COc1ccc(CCNC(=O)C(=O)NCC2OCCN2S(=O)(=O)c2ccc(Br)cc2)cc1OC (stereo not given) | 13 | 2% | 21µM* | 0 | 7% | 3%
COc1ccc2c(c1OC)OCC(c1ccc(OC)c(OC)c1OC)C2 (stereo not given) | . | 8%[56.1 µM] | . | . | -9% | 6%
Cn1c(=O)n(Cc2ccco2)c(=N)c2c3c(sc21)CCC3 | 4 | -2% | . | 14 | -29% | -22%
COc1ccc(-c2nc3c(C#N)c[nH]n3c2NC2CCCCC2)c(OC)c1 | . | 6% | . | . | ? | ?
CC(=O)OC1CC(OC(C)=O)[C@]2(C)C(CC(=O)[C@]3(C)C2CC[C@@]2(C)C(C(=O)O)OC(=O)C4OC423)C1(C)C (stereo not given in full) | . | 8%[56.1 µM] | . | . | 3% | 6%
CCn1nnnc1Sc1nc(C)nc2scc(-c3ccccc3)c12 | . | . | . | . | 8.9µM* | ?
COC(=O)C1=C(C)N(C)C(C)=C(C(=O)OC)C1c1ccccc1C | 15 | -1% | -5% | -1 | ? | ?
O=C(COC(=O)CCCSc1nc2ccccc2[nH]1)NC(=O)NC1CCCC1 | 20 | 5% | 10% | 3 | -15% | 2%
OCCC1CN(Cc2ccc3nsnc3c2)CCN1CCc1ccccc1 (stereo not given) | 13 | 5% | -5% | -3 | ? | 6%
COc1ccc(C(CCN2CCN(c3ccccc3)CC2)c2c(OC)cc(OC)c3c(-c4ccccc4)cc(=O)oc23)cc1 (stereo not given) | -19 | 16% | -2% | 4 | ? | ?
O=C(NC(=S)NCCCN1CCOCC1)c1ccc([N+](=O)[O-])cc1 | -10 | 3% | 10% | 46 | -20% | 2%
SMILES | Giardia kill | TDP1 block | ELG1 repair inh | IL-1B inflam inh | TDP1 cell noCPT | TDP1 cell CPT
Cc1ccc(S(=O)(=O)NC(CCc2ccccc2)CC(=O)C(C)(C)C)cc1 (stereo not given) | 18 | 3% | -4% | 4 | 16µM* | 23µM*
CC(=O)N1c2ccc(S(=O)(=O)N3CCC(C(=O)Nc4cccc(C)c4)CC3)cc2CC1C (stereo not given) | -15 | 2% | 29µM* | 21 | ? | 16µM*
CCOC(=O)CC(NC(=O)c1cc2cc(Cl)ccc2oc1=O)c1ccc(C)cc1 (stereo not given) | . | 2% | . | . | . | .
c1ccc(CN2CCC3(CCCc4ccccc43)CC2)cc1 | -20 | ? | -19% | 3 | 16µM* | ?
COc1cc(OC)c(NC(=O)CCc2nc(C3=CCN(Cc4cccc(Cl)c4)CC3)no2)cc1Cl | . | 5% | . | . | 8.2µM* | 23µM*
COc1cc(OC)c(-c2nn3c(-c4n[nH]c5c4CCC5)nnc3s2)cc1OC | -17 | 1% | . | . | 11µM*! | ?
CCCCn1c(=O)c2[nH]c(C34CC5CC(CC3C5)C4)nc2n(CCCO)c1=O | . | 10% | . | . | . | .
C/C(=N/NC(=O)CNC(=O)Cc1ccc(Cl)cc1)c1ccco1 | -22 | 0% | 2% | . | -3% | 12%
COc1ccccc1CNC(=O)C1=CCN(S(=O)(=O)c2ccc(C)cc2)CC1 | -13 | . | -24% | -29 | ? | -23%
OCCOCCn1c(C(CO)Nc2nc(-c3cccc(Br)c3)cs2)nc2ccccc21 (stereo not given) | 2 | . | . | -23 | 18µM* | ?
COc1cccc(Cn2c(=O)cnc3cnc(OCc4ccccc4)nc32)c1 | . | . | . | . | -24% | -6%
Cc1ccc([N+](=O)[O-])cc1NC(=O)CCSc1ccc(Cl)cc1 | 11 | 0% | 0% | 0 | -33% | -15%
O=C(CSc1nc2ccccc2c(=O)n1-c1ccc(F)cc1)NC1CCS(=O)(=O)C1 (stereo not given) | -3 | -11%[0.505 µM] | 30% | -12 | -6% | -5%
CCOC(=O)C1(CCOc2ccccc2)CCN(C(=O)c2ccc(-n3cccn3)cc2)CC1 | 20 | . | ? | -27 | 21µM* | ?
O=C(CCNC(=O)c1ccccc1Cl)Nc1cc(S(=O)(=O)N2CCOCC2)ccc1N1CCCC1 | 5 | 1% | -6% | -13 | -11% | -9%
Cn1c(SCC(N)=O)nc2c([nH]c3ccccc32)c1=O | . | 4% | . | . | -20% | 6%
O=C(Nc1ccc(Nc2ccccc2)cc1)c1ccc(Br)cc1 | 12 | . | -2% | 7 | -20% | ?
O=C(C[n+]1cc(-c2ccccc2)n2c1CCC2)N1c2ccccc2Sc2ccccc21 | -11 | 3% | 3% | i | 2.6µM* | 5.2µM*
CC1(C)Cc2c(sc3c2c(=N)n(Cc2ccco2)c(=O)n3Cc2ccccc2)CO1 | 12 | 5% | 12µM* | -23 | ? | 18µM*
CN(C(=O)c1ccc(S(=O)(=O)c2cccc(Cl)c2)c([N+](=O)[O-])c1)C1CCCCC1 | -15 | 0% | ? | -106* | 5.2µM* | 3.7µM*
